The values that follow come from PubChem BioAssay.

The nature of assay [1]: rapamycin-like changes in RPL19A-GFP expression – cell-based, S. cerevisiae, multiplex flow cytometry, primary screen (AID 1862).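 Also: lower values mimic rapamycin by blocking the RPL19A rise seen in DMSO cells.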 Particulars: S. cerevisiae RPL19A-GFP strain, flow cytometry fluorescence, 3 h; at 10 µM; stronger effect = lower value. For orientation: Flow cytometry measures light scatter and fluorescence of single cells or particles in a stream.
Assay [2] in a line: TOR pathway GLN3 branch reporter MEP2-GFP changes – S. cerevisiae, multiplex flow cytometry, primary screen (AID 1867;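 active = GFP response, as percent of the DMSO control, above the screen-wide mean plus 3 SD, about 139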;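 also: median GFP channel fluorescence of barcode-gated MEP2-GFP cells measured by flow cytometry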). Particulars: S. cerevisiae MEP2-GFP strain, 3 h, at 10 µM, stronger effect = higher value, 100% means same as DMSO wells.
Assay [3] in a line: TOR pathway RTG branch CIT2 reporter changes – S. cerevisiae, GFP fusion, multiplex flow cytometry, primary screen (AID 1870;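 active = percent response above a set limit, the screen-wide mean plus 3 SD, cut at about 130% in these data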;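 also: barcoded CIT2-GFP strain pooled with four other GFP strains with rapamycin as positive control; median GFP fluorescence per well over plate mean of DMSO wells so 100% = DMSO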). Particulars: S. cerevisiae CIT2-GFP expression, 3 h, at 10 µM, stronger effect = higher value.
The nature of assay [4]: TOR pathway LAP4-GFP level changes – S. cerevisiae, multiplex flow cytometry, primary screen (AID 1873;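 active = GFP signal, as percent of the solvent control, above the screen mean plus 3 SD, about 149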). Particulars: S. cerevisiae LAP4-GFP expression, 3 h, at 10 µM, stronger effect = higher value.
Assay [5] can be described thus: yeast AGP1-GFP level changes, GLN3 branch – cell-based, multiplex flow cytometry, S. cerevisiae, primary screen (AID 1887;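 active = GFP signal above the screen-wide mean plus 3 SD, that is over about 124.5% of the solvent control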;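 also: AGP1-GFP fusion strain of S. cerevisiae within a five-strain barcoded multiplex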). The settings on record: 3 h, at 10 µM, stronger effect = higher value.
The nature of assay [6]: reduced mouse 2C T cell binding to pMHC/ICAM-1 vesicles – MLPCN validation set, flow cytometry, LFA-1/ICAM-1 modulator project, pilot screen (AID 2523;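 active = response below a set limit, under 55% cells CD8-positive and vesicle-bound, and CD8 cells' 90th-percentile brightness under 279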;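 as to vesicle binding response: mean PE anti-B7-1 fluorescence of CD8+ cells relative to row control; 100% = QL9-loaded vesicles with DMSO vehicle in the same plate row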). Particulars: 2C mouse CD8+ T cells, at 7 µM, stronger effect = lower value; double positive events: measured here: CD8+/vesicle+ event percentage.
The target of assay [7] is Integrin beta-1 (Homo sapiens) + Integrin alpha-4 (Homo sapiens) (UniProt P13612+P05556). Put plainly: alpha4beta1 integrin LIBS antibody binding reduction – U937 cells, HUTS-21 mAb, flow cytometry, validation set, VLA-4 allosteric modulator project, pilot screen (AID 2674;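 active = inhibition above 50%, about 3 SD of the validation set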;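 also: antibody binding induced by the VLA-4 ligand LDV present at three times its Kd; 0% = LDV ligand with antibody and no compound and 100% = antibody without LDV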). Particulars: HUTS-21 LIBS mAb binding, at 6.7 µM, stronger effect = higher value, binding induced by LDV ligand.
Sequence of Integrin beta-1 (Homo sapiens) + Integrin alpha-4 (Homo sapiens) (P05556 whole entry, looked up): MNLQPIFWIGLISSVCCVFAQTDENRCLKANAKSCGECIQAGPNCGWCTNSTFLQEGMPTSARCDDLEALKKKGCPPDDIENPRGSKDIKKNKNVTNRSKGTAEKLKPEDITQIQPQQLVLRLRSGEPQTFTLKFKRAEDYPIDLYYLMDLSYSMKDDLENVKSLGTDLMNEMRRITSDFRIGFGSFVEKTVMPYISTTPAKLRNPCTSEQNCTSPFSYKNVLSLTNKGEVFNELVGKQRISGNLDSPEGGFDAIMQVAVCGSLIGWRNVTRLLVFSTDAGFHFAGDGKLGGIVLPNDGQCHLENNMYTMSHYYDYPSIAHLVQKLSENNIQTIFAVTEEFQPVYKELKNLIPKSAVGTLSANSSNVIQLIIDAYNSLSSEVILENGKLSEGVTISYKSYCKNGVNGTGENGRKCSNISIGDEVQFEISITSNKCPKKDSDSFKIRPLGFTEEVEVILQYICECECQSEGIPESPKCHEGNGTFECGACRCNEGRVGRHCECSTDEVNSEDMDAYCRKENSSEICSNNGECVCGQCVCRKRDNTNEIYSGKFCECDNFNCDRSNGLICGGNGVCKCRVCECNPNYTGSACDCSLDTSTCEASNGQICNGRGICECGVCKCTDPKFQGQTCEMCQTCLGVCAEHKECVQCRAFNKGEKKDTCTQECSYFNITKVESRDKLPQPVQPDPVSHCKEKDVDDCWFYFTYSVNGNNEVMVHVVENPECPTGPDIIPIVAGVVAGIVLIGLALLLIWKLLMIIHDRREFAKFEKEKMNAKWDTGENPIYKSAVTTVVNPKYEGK
Sequence of Integrin beta-1 (Homo sapiens) + Integrin alpha-4 (Homo sapiens) (P13612 whole entry, looked up): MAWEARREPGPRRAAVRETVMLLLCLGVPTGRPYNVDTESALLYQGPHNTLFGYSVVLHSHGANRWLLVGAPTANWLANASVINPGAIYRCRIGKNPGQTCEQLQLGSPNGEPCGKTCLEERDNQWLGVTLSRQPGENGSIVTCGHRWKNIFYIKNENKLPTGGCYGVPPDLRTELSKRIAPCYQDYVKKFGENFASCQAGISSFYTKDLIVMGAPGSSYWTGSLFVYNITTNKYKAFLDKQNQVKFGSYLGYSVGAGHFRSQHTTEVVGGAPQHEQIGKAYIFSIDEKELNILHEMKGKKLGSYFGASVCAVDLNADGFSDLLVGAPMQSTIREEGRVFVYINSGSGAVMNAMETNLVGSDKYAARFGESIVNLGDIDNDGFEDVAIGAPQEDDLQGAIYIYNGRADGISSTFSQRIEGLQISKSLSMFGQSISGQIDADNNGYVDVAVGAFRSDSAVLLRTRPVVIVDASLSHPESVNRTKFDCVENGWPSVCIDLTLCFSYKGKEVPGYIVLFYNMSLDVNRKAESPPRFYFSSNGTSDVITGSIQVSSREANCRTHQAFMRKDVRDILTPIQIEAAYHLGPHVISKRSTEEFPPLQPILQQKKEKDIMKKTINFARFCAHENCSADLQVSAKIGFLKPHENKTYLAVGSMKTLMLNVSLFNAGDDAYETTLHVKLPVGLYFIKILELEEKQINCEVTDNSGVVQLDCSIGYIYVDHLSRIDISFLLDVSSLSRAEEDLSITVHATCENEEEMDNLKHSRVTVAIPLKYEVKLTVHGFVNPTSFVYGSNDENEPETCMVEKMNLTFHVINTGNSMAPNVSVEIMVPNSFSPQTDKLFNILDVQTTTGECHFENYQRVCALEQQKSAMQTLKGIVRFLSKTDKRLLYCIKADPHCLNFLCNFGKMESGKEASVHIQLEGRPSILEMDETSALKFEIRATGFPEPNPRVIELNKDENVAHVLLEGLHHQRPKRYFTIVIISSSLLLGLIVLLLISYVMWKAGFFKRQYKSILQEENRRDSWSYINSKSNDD

Assay [8] in a line: calorie-restriction mimetic ROS inhibitors, yeast – validation compound set, pilot screen (AID 2706;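 active = superoxide response below 65% of plate, a cut near 3 SD across the whole screen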;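 also: yeast exposed to compound for one week at 30 degrees C before staining; 100% = mean of all compound wells on the same plate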). Particulars: S. cerevisiae aging, superoxide DHE fluorescence; at 10 µM, stronger effect = lower value.
For assay [9], the target named is Beta-adrenergic receptor kinase 1 (Homo sapiens) (UniProt P25098). In words: GRK2 binders displacing RNA aptamer, biochemical, validation, human GRK2, bead flow cytometry (AID 488806;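 active = aptamer binding inhibition above 30%, about 3 SD of noise from non-fluorescent compounds; inactive = inhibition at or below 30%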). Particulars: bead-bound GRK2, FAM-aptamer displacement, at 10 µM, stronger effect = higher value.
Sequence of Beta-adrenergic receptor kinase 1 (Homo sapiens) (P25098 whole entry, looked up): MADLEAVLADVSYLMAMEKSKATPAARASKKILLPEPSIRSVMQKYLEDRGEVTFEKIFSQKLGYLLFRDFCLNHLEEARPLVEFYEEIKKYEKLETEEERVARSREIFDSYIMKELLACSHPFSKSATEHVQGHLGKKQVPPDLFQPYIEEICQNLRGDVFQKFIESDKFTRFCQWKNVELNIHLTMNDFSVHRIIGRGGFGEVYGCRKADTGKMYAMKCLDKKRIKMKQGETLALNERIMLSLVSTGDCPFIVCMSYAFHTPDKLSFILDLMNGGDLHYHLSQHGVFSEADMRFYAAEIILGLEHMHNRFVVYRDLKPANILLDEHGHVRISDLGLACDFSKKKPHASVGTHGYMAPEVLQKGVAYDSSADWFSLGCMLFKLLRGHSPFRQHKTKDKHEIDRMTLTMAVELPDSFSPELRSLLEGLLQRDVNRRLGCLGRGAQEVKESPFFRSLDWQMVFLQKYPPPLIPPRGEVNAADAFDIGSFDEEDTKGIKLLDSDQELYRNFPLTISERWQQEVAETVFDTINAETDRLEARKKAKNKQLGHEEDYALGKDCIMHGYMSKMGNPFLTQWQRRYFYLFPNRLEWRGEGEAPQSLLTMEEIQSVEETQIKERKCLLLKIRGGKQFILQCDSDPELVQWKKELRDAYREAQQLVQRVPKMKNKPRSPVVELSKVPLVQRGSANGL
For assay [10], the target named is Beta-2 adrenergic receptor (Homo sapiens) (UniProt P07550). In words: agonist-induced loss of surface beta2AR – cell-based, FAP fluorogen, flow cytometry, validation set, pilot screen (AID 504459;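 active = percent response above 42, roughly 3 SD of non-fluorescent test compounds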;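 also: agonist-driven loss of surface beta2AR via internalization measured by FAP dye flow cytometry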). The settings on record: Am2.2-beta2AR cells, at 10 µM, stronger effect = higher value.
Sequence of Beta-2 adrenergic receptor (Homo sapiens) (P07550 whole entry, looked up): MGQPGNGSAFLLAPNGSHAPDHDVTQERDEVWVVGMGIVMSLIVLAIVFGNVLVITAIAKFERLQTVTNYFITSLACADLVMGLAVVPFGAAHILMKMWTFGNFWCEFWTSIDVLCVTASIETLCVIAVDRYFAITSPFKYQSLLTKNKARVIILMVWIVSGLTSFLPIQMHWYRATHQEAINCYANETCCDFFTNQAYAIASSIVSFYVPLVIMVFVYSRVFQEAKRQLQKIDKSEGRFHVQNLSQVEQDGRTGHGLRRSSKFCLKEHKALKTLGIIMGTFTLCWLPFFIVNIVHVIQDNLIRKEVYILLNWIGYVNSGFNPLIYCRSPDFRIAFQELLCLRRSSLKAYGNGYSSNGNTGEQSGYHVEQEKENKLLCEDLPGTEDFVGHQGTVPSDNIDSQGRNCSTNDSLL
Assay [11] deals with AP-2 complex subunit beta (Homo sapiens) (UniProt P63010). Put plainly: beta-arrestin/AP2 interaction blockers – biochemical, validation set, GST-AP2 beads, flow cytometry, pilot screen (AID 504541;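 active = inhibition above 54%, about 3 SD of non-fluorescent compounds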;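 also: AP2 carries R879A mutation and is captured from E. coli lysate; bead-bound FITC arrestin peptide fluorescence measuring arrestin peptide binding to AP2; 0% = DMSO wells and 100% = excess unlabeled arrestin peptide control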). Particulars: FITC arrestin peptide, at 10 µM, stronger effect = higher value, AP2 beta2 appendage fragment, R879A mutant.
Sequence of AP-2 complex subunit beta (Homo sapiens) (P63010 whole entry, looked up, the tested form may be a part, one chain of several): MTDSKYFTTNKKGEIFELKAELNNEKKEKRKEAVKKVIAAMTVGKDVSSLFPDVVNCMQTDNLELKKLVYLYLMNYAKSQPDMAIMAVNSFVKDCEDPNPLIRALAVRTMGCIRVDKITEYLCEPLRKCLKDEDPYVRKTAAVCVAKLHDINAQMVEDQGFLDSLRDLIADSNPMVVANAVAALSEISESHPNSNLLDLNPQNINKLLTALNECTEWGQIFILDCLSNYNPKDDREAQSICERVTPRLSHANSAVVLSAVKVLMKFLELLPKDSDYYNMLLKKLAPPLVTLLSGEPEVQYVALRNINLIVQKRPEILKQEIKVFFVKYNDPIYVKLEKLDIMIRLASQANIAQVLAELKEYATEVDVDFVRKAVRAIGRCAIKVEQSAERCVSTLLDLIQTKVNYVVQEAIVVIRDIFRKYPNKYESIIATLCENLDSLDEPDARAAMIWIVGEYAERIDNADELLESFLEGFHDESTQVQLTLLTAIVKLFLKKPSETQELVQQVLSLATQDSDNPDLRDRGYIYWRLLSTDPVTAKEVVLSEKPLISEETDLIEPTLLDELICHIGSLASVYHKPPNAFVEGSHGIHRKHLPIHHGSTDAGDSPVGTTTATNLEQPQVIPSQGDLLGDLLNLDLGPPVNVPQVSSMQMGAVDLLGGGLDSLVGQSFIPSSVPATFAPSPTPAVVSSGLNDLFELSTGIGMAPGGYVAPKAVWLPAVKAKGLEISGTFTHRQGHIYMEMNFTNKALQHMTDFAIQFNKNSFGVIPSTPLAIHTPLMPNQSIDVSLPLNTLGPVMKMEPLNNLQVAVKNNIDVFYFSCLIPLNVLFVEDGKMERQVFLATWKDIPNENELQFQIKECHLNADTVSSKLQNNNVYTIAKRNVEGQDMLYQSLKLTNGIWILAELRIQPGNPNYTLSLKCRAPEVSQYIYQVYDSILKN
The nature of assay [12]: cytosolic pH regulators acting via V-ATPase – S. cerevisiae, pHLuorin, HTS validation (AID 504600; in the data active = response above about 15%;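 also: plate controls were DMSO for no effect and reference compound for full effect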). Particulars: V-ATPase proton transport, at 10 µM, stronger effect = higher value.
Assay [13] has as its system anti-desmoglein-3 scFv antibody binding to human DSG3. In words: blockers of pathogenic pemphigus antibody–desmoglein-3 binding – biochemical, validation compound set, bead-based, flow cytometry, pilot screen (AID 588368;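 active = binding below the plate cutoff, the plate median minus 3 SD, with a reading above zero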;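 also: signal is the median channel fluorescence of bead-bound GFP antibody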). Particulars: Protein G beads, DSG3-Fc, scFv-GFP binding, at 10 µM, stronger effect = lower value.
A short description of assay [14]: Nile Red efflux blockade in pump-expressing yeast – validation compound set, multiplex, phenotypic, pilot screen (AID 588506;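 active = efflux inhibition above 0.42, the validation set average plus 4 SD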;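 also: Nile Red retained in cells so higher fluorescence means more efflux inhibition; 0 = negative control wells and 1 = enniatin B 25 µM full block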). The settings on record: S. cerevisiae pump-expressing triplex, Nile Red efflux flow cytometry; at 10 µM; stronger effect = higher value; the pumps come from Candida albicans.
Assay [15] deals with ATP-binding cassette sub-family B member 6 (Homo sapiens) (UniProt Q9NP58). In words: blockers of ABCB6-driven porphyrin uptake – K562-ABCB6 cells, flow cytometry, validation set, pilot screen (AID 588550;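 active = inhibition above the screen-wide mean plus 3 SD, about 51%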;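 also: 0% = DMSO wells and 100% = benzethonium chloride 70 µM positive control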). The settings on record: K562-ABCB6 porphyrin accumulation, 1 h, at 10 µM, stronger effect = higher value.
Sequence of ATP-binding cassette sub-family B member 6 (Homo sapiens) (Q9NP58 whole entry, looked up): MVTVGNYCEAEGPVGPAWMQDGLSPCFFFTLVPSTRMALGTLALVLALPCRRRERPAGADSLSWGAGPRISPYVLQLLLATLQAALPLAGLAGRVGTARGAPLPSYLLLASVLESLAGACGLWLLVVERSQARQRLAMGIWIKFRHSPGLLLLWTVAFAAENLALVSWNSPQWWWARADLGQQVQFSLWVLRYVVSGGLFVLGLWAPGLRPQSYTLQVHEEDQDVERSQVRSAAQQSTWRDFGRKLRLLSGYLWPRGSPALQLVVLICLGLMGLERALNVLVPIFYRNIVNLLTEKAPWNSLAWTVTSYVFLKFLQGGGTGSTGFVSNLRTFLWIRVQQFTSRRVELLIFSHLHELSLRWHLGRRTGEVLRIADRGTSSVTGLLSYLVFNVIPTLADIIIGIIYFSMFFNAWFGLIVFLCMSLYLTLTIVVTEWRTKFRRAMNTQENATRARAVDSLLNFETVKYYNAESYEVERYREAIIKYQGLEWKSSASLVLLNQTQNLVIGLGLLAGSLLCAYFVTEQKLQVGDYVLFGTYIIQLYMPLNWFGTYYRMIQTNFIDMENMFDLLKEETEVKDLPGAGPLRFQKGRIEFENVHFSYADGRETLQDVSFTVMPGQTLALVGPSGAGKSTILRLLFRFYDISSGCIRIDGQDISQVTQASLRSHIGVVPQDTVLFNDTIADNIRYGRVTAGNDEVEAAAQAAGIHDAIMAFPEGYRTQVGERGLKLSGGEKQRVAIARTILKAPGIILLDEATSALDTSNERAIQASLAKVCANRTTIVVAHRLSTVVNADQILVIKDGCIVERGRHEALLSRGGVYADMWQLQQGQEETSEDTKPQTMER
Assay [16] is described as follows: AML differentiation inducers, ER-HoxA9 marrow cells – cell-based, GFP/MAC1 double positive, flow cytometry, validation set, primary screen (AID 588685;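 active = differentiation response of at least 50%, scaled between solvent and reference control, from cells with both markers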;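 also: compound exposure lasts four days before antibody staining and flow analysis; 0% = DMSO wells and 100% = 5 µM fulvestrant positive control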). The settings on record: stronger effect = higher value, normalized: vehicle 0, fulvestrant 100.

Molecules are shown by their SMILES. Results filed as inconclusive are left out. Active and inactive are the calls of the source. Rule as the data show it, unless noted: active = percent of DMSO control GFP below about 86%; inactive = the rest, inconclusive results apart.

In the case of `O=c1n(CCCN2CCN(c3cccc(Cl)c3)CC2)nc2ccccn12`, the percent of DMSO control GFP in assay [1] was 91.5% (inactive). In addition, the GFP response vs DMSO in assay [2] was 112% (inactive); in [4], 75.9% (inactive). Further, the percent response of DMSO control in assay [3] is 106% (inactive). In assay [5], the GFP response, % of DMSO was 92.4% (inactive). The compound further displayed a double positive events in assay [6] of 69.6%. Further, the figures for the inhibition in assay [7], in assay [11] and in assay [15] were 1.61% (inactive), -2.13% (inactive) and 11% (inactive), respectively. The superoxide response (% of plate) in assay [8] was 102% (inactive). Moreover, the aptamer binding inhibition in assay [9] is 2% (inactive). Besides, the response in [10] was 2.3% (inactive); in assay [12], 1.41% (inactive). Moreover, in assay [13], the binding (% of control) is 102% (inactive). In assay [14], the efflux inhibition (fraction of control) was -0.2 (inactive). Further, the differentiation response in assay [16] was 5.73% (inactive).
Consider `O=C1NCC2=C1C(c1ccccc1)Nc1ccccc1N2` (stereo not given), for which the percent of DMSO control GFP in assay [1] is 94.6% (inactive). Besides, the GFP response vs DMSO is 112% (inactive) in assay [2] and 75.9% (inactive) in assay [4]. Besides, the percent response of DMSO control in [3] is 102% (inactive). The double positive events in [6] was 65.6%. For the same compound, the vesicle binding response in [6] was 205% (inactive). The figures for the inhibition in [7], in assay [11] and in [15] were 9.37% (inactive), 1.06% (inactive) and 7% (inactive), respectively. Also, in [8], the superoxide response (% of plate) was 100% (inactive). In [9], the aptamer binding inhibition is 1% (inactive). For the same compound, the response in [10] was -9.09% (inactive); in assay [12] it was -0.53% (inactive). Further, the binding (% of control) in [13] is 102% (inactive). The efflux inhibition (fraction of control) in [14] was 0.16 (inactive). Also, the differentiation response in assay [16] was -4.09% (inactive).
Consider `COc1ccc(-c2onc(C)c2-c2ccc(C(=O)OC(C)C)o2)c(O)c1`, for which the percent of DMSO control GFP in assay [1] was 102% (inactive). Moreover, the GFP response vs DMSO in assay [2] is 109% (inactive); in [4], 102% (inactive). Also, the percent response of DMSO control in assay [3] was 93.4% (inactive). Further, the GFP response, % of DMSO in [5] is 90.1% (inactive). The compound further showed a double positive events in assay [6] of 71.4%. Also, the inhibition is 2.93% (inactive) in [7], -6.7% (inactive) in assay [11] and 5% (inactive) in assay [15]. For the same compound, in assay [8], the superoxide response (% of plate) was 95.6% (inactive). The aptamer binding inhibition in [9] is -3% (inactive). The response was 58.6% (active) in [10] and -0.7% (inactive) in assay [12]. Moreover, in [13], the binding (% of control) is 105% (inactive). The efflux inhibition (fraction of control) in assay [14] was -0.02 (inactive). The differentiation response in [16] is 13% (inactive).
Regarding `C[N+](C)(C)CCOP(=O)(O)OP(=O)([O-])OC[C@H]1O[C@@H](n2ccc(N)nc2=O)[C@H](O)[C@@H]1O`, the percent of DMSO control GFP in [1] is 101% (inactive). Moreover, the GFP response vs DMSO was 113% (inactive) in [2] and 82% (inactive) in assay [4]. Further, the percent response of DMSO control in assay [3] was 112% (inactive). Moreover, in [5], the GFP response, % of DMSO was 102% (inactive). This compound also yielded a double positive events in [6] of 68.8%. The inhibition in [7] is -12.9% (inactive); in [11], -4.05% (inactive); in assay [15] it was 10% (inactive). Besides, in [8], the superoxide response (% of plate) was 89.1% (inactive). Also, the aptamer binding inhibition in assay [9] was 2% (inactive). Besides, the values for the response in [10] and in assay [12] were 3.17% (inactive) and -1.87% (inactive), respectively. For the same compound, the binding (% of control) in assay [13] is 101% (inactive). The efflux inhibition (fraction of control) in assay [14] was -0.17 (inactive). Besides, the differentiation response in assay [16] was -7.37% (inactive).
With `N=C(N)c1ccc(OCCCCCOc2ccc(C(=N)N)cc2)cc1`, in assay [1], the percent of DMSO control GFP was 107% (inactive). In addition, the figures for the GFP response vs DMSO in assay [2] and in [4] were 105% (inactive) and 110% (inactive), respectively. Besides, the percent response of DMSO control in [3] was 96.5% (inactive). Besides, in [5], the GFP response, % of DMSO is 99.6% (inactive). Moreover, in assay [6], the double positive events was found to be 53.8%. Besides, the inhibition is -7.79% (inactive) in assay [7], -15.3% (inactive) in assay [11] and 9% (inactive) in assay [15]. In addition, the superoxide response (% of plate) in [8] is 98% (inactive). In assay [9], the aptamer binding inhibition was -23% (inactive). For the same compound, the response in assay [10] was 20.7% (inactive); in assay [12], -1.89% (inactive). For the same compound, the binding (% of control) in assay [13] is 112% (inactive). For the same compound, in assay [14], the efflux inhibition (fraction of control) was 0.285 (inactive). The differentiation response in assay [16] was 8.59% (inactive).

In general, inhibition refers to the drop in the measured response relative to a control, in per cent.
